Only some compounds are listed: those with a hit (about 3.4% of all), similar ones and a draw of the others.
PP1 inh: counter-screen for PP5 inhibitors: inhibitors of human PP1-alpha; hit rate 0.9% among 320,000; purified PP1alpha, OMFP fluorescence; inhibition, % at 6.7 µM; P62136;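 active = inhibition above the mean inhibition of all tested compounds plus 3 SD, computed separately for each screening campaign, cut at about 15% in these data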
Target sequence (P62136 whole entry, looked up): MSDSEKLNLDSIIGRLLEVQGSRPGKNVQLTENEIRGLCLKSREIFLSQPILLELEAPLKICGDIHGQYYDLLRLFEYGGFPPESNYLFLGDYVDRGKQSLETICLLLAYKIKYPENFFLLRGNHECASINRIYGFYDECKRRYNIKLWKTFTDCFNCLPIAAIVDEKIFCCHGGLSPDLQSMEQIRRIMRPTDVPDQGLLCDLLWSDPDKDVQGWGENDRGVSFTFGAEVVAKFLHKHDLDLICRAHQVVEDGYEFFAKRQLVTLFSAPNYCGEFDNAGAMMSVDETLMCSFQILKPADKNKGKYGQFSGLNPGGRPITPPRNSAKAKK
PAFAH1B2 inh: inhibitors of human PAFAH1B2. P68402. recombinant PAFAH1B2, FP-rhodamine activity probe, fluorescence polarization. inhibition, % at 3.39 µM. hit rate 1.2% among 340,000. AID 492953;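 active = inhibition above the mean of all tested compounds plus 3 SD, cut at about 24% in these data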;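 also: 0% = enzyme with DMSO and 100% = wells lacking PAFAH1B2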
Target sequence (P68402 whole entry, looked up): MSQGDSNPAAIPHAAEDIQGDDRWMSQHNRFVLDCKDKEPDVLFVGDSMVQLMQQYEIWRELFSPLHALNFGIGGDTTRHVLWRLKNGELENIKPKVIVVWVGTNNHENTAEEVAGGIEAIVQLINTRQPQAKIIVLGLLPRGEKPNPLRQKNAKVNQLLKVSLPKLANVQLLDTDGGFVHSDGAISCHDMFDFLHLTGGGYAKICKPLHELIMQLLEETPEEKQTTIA
PAFAH1B3 FP inh: inhibitors of human PAFAH1B3. AID 492972. inhibition, % at 3.39 µM. hit rate 0.28% among 340,000. recombinant PAFAH1B3, FP-rhodamine probe, fluorescence polarization;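 active = inhibition above the screen-wide average of all tested compounds plus 3 SD, cut at about 25% in these data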;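 also: 0% = enzyme with DMSO only and 100% = wells lacking PAFAH1B3 protein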
pPAFAH FP inh: pPAFAH (human) enzyme inhibition; recombinant pPAFAH, FP-rhodamine probe fluorescence polarization; inhibition, % at 3.39 µM; hit rate 1.5% among 330,000;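 active = inhibition above the mean inhibition across the screen plus 3 SD, cut at about 25% in these data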;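 also: inhibitors block binding of the rhodamine activity-based probe so polarization drops; 0% = enzyme with DMSO and 100% = wells lacking pPAFAH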
PAFAH2 FP inh: PAFAH2 (human) inhibition | Q99487 | hit rate 0.99% among 340,000 | recombinant PAFAH2, FP-rhodamine activity probe, fluorescence polarization | inhibition, % at 3.39 µM;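 active = inhibition above the mean over all tested compounds plus 3 SD, cut at about 30% in these data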;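 also: inhibitors block probe labeling of enzyme so polarization drops; 0% = enzyme with DMSO and 100% = wells lacking PAFAH2 protein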
PP5 inh: inhibitors of human protein phosphatase 5 (PP5); P53041; purified PP5c, OMFP substrate fluorescence; inhibition, % at 6.7 µM; hit rate 0.18% among 320,000; AID 1987;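 active = inhibition above the campaign's mean inhibition across all tested compounds plus 3 SD, cut at about 9.5% in these data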;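 also: 0% = DMSO only and 100% = 100 µM cantharidin control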
PAFAH2 FP conf: confirmation of human PAFAH2 inhibitors; shares compounds with PAFAH2 FP inh; recombinant PAFAH2, FP-rhodamine activity probe, fluorescence polarization; inhibition, % at 3.39 µM; hit rate 65% among 2,300; AID 493030;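 active = mean inhibition over three repeats above a set limit taken from the earlier primary screen, cut at about 30% in these data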;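 also: inhibitor blocks binding of rhodamine activity probe so polarization falls; 0% = enzyme with DMSO and 100% = wells lacking PAFAH2 protein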
* hit, by the source's call; . = not tested or not shown.

SMILES	PP1 inh	PAFAH1B2 inh	PAFAH1B3 FP inh	pPAFAH FP inh	PAFAH2 FP inh	PP5 inh	PAFAH2 FP conf
CCOc1ccccc1NC(=O)CSc1nnc(Cc2cccn2C)n1-c1ccc(F)cc1	-3	4	6	10	7	6	.
CC(NS(=O)(=O)c1ccc(Cl)c(Cl)c1)C(=O)OCC(=O)Nc1ccc2c(c1)OCO2 (stereo not drawn)	1	3	5	11	31*	2	24
Cc1cc(C)c2c(c1)OC(=O)CC2c1ccc2c(c1)OCO2 (stereo not drawn)	.	4	5	20	4	.	.
C/C(=N/OC(=O)CC(C)C)c1cc(-c2ccc(Cl)cc2)no1	-4	0	9	8	57*	-3	45*
CCc1ccc(NC(=O)COC(=O)CCc2nc3cc(S(=O)(=O)N(CC)CC)ccc3n2C)cc1	0	6	7	6	63*	4	75*
COc1cccc(CNc2ccc(Br)cn2)c1O	-4	4	2	0	75*	0	4
COc1cccc(OC)c1C(=O)Nc1nc(-c2ccccc2)cs1	2	4	1	-2	-7	-2	.
C=CCN(c1ccccc1)S(=O)(=O)c1cccc(C(=O)Nc2ccncc2)c1	-1	5	7	4	0	5	.
CCCCNC(=O)COC(=O)c1ccccc1F	-3	7	0	12	46*	0	40*
COc1ccc(Nc2nc(-c3cc4cccc(OC)c4oc3=O)cs2)cc1	1	0	-2	12	-2	1	.
O=C(NCC1CCCO1)C(c1ccc(F)cc1)N(CCCN1CCOCC1)C(=O)c1ccc(-c2ccccc2)[nH]1 (stereo not drawn)	-2	.	.	2	.	0	.
Cc1ccc(NC(=O)COC(=O)C2C3CC4OC(=O)C2C4C3)cc1 (stereo not drawn)	1	2	4	-3	55*	0	55*
O=C(OCC(=O)N1CCc2ccccc21)c1cc(S(=O)(=O)N2CCOCC2)ccc1F	.	1	-2	.	-2	.	.
Cc1nc(NC(=O)COC(=O)c2cccs2)c(Cl)cc1Cl	.	2	2	.	43*	.	29
Cc1cc(C)nc(SCc2ccc(Cl)cc2)n1	0	9	5	6	2	2	.
Cc1cc(C(=O)O)ccc1-c1ccc(/C=C2\NC(=O)N(Cc3ccccc3Cl)C2=O)o1	-2	3	12	5	33*	2	15
OC(c1nc2ccccc2[nH]1)C(O)c1nc2ccccc2[nH]1 (stereo not drawn)	-2	1	4	4	-5	2	.
CCOC(=O)C1=C(C)N=c2s/c(=C\c3ccc(OCC(=O)O)cc3)c(=O)n2C1c1ccccc1OC (stereo not drawn)	3	-3	-7	3	12	1	.
CN(C)S(=O)(=O)c1ccc(C(=O)N2CCN(S(=O)(=O)c3cccs3)CC2)cc1	-1	4	-4	2	42*	0	39*
Cc1ccc(NC(=O)CSc2nnc(-c3cnccn3)n2C)cc1C	-1	5	2	5	-1	0	.
CCc1sc(C(=O)Nc2ncccc2O)cc1C	.	2	4	.	30*	.	27
CCCCC[n+]1ccn(C2=C([O-])c3ccccc3C(=O)/C2=N\S(=O)(=O)c2ccc(Br)cc2)c1	-2	7	6	-1	4	4	.
CC1=NN(c2ccccc2)C(=O)/C1=C\c1ccc(Br)s1	15	6	13	4	33*	2	11
COc1ccc(/C=C/C(=O)OCC(=O)NC2CCCC2)c(OC)c1	-6	3	4	23	86*	3	85*
O=C(COC(=O)c1ccc2c(c1)OCO2)Nc1ccccc1OC(F)F	.	3	5	12	47*	.	46*
SMILES	PP1 inh	PAFAH1B2 inh	PAFAH1B3 FP inh	pPAFAH FP inh	PAFAH2 FP inh	PP5 inh	PAFAH2 FP conf
COc1cccc(NC(=O)COC(=O)C2CC3CCCC(C2)C3=O)c1 (stereo not drawn)	-2	9	-2	-3	58*	0	54*
O=C1NN(c2ccccc2)C(=O)/C1=C/c1ccc(-c2ccc(C(=O)O)cc2)o1	-2	8	12	20	31*	2	14
COc1ccc(CC(=O)Nc2sc3c(c2C(N)=O)CCCC3)cc1OC	5	4	-1	14	7	2	.
O=[N+]([O-])c1cccc(C(=Nc2cccc(Cl)c2)NO)c1	-4	5	10	0	2	2	.
Cc1ccc(C(=O)OCC(=O)c2ccc(Br)cc2)cc1S(=O)(=O)N1CCOCC1	.	17	7	.	34*	.	19
COCCN(C(=S)Nc1c(C)cc(C)cc1C)C(C)c1cccs1 (stereo not drawn)	-1	2	5	7	31*	0	28
COc1cccc(NC(=O)COC(=O)c2ccc3c(c2)OCO3)c1	.	2	-1	.	83*	.	73*
Cc1ccc(C(=O)OCC(=O)Nc2cc(F)ccc2F)cc1NC(=O)c1ccco1	1	2	-2	-1	78*	2	70*
N#Cc1ccccc1NC(=O)COC(=O)c1ccc(F)cc1F	-5	1	11	16	46*	2	17
Cc1cccc(NC(=O)Cc2nc(-c3c[nH]c(C(=O)N4CCCC4)c3)cs2)c1	.	-2	0	.	35*	.	12
CSCCC(NS(=O)(=O)c1ccc(Cl)cc1)C(=O)O (stereo not drawn)	1	4	-1	-2	35*	-1	29
O=C(/C=C/c1ccco1)Nc1nc(-c2ccccc2)cs1	2	2	1	10	-11	-2	.
Cc1sc2ncnc(SCC(=O)N3CCCC3=O)c2c1C	-4	9	7	0	81*	2	83*
CC1CC(C)CN(C(=O)CCCn2c(=O)c3cccn3c3cccnc32)C1 (stereo not drawn)	3	5	4	-1	2	0	.
O=C(OCCCc1cc2ccccc2c(=O)o1)c1ccc2c(c1)OCO2	2	-2	0	8	38*	-2	15
Cc1cnc(CN(C)C(=O)c2ccc3oc(Cc4ccccc4)nc3c2)[nH]1	2	4	6	-3	4	0	.
O=c1c2c([nH]c3ccccc13)CCCC2	-3	5	6	-2	2	0	.

Screening data deposited in PubChem BioAssay by The Scripps Research Institute Molecular Screening Center.
